# aSyn 5UTR act: Activators via SNCA 5'UTR binding, MLPCN; AID 1814; 300,000 compounds, 7.1% hits; activity score, % (tested at 7.5 µM), hits read low; alpha-synuclein 5'UTR reporter, activators screen; in the data active = activity score below about -60%
# * hit, by the source's call. These entries were drawn from the full list.
SMILES,aSyn 5UTR act
Cn1c(-c2ccccc2)cnc1SCC(=O)N1CCCCC1,83
CC(=O)Nc1nccc(-c2cc(-c3ccccc3)no2)n1,-180*
Cc1cc(N=NC(=O)c2ccccc2O)c2ccccc2c1O,-123*
C=CCN(c1ccccc1OC)S(=O)(=O)c1ccc(Cl)c(C(=O)Nc2ccc(N3CCOCC3)cc2)c1,89
Brc1ccc(-c2noc(CCc3ccccc3)n2)cc1,-84*
CCCCc1nc2cc(C(=O)NC(C)c3cnn(C)c3)ccc2o1 (configuration not stated),-77*
Cc1csc(NC(=O)c2nn(C)c(C)c2[N+](=O)[O-])n1,-123*
c1ccc(OCc2nc3ccccc3s2)cc1,-123*
CN1C2CCC1/C(=C\c1ccccc1)C(=O)/C2=C\c1ccccc1,-185*
Cc1ccc(/C=C/C(=O)Nc2cc(C)on2)cc1,-227*
c1ccc2c(c1)CCN(c1nc3ccccc3n3cnnc13)C2,-122*
CC(=O)c1cccc(OCc2cc(C(=O)N(C)CCC3CCOCC3)no2)c1,-86*
CCCCCCCCSc1nnc(-c2ccc(OC)cc2)o1,111
O=C(Nc1ccccc1)c1ccc2snnc2c1,-79*
N#C/C(=C\Nc1ccccc1O)c1nc2ccccc2o1,-112*
CN1CCN(c2nc(-c3ccc(Cl)s3)cs2)CC1,-84*
CC(=O)N=C1SC2CS(=O)(=O)CC2N1c1ccc(-c2nc3ccc(C)cc3s2)cc1 (configuration not stated),-164*
CC(C)c1ccc(NC(=O)c2cccnc2)cc1,-247*
Cc1ccc2c(c1)NC(=O)c1cccnc1N2,-140*
Cc1cccc(NC(=O)c2ccc(NCC3CCCO3)c([N+](=O)[O-])c2)n1 (configuration not stated),-121*
O=C(CSc1ccc(-c2ccccn2)nn1)c1ccccc1,-97*
Cc1ccccc1C(=O)NCC(=O)c1ccccc1,-135*
Cc1ccc(NC(=O)Nc2ccc3c(c2)CCC3)cc1,-124*
Cc1ccc(Nc2cc(C)c3c(O)cccc3n2)cc1C,-118*
CN(C)S(=O)(=O)c1cccc(C(=O)N=C2N=C3C=CC(Cl)=CN3Cc3ccccc32)c1,-105*
SMILES,aSyn 5UTR act
Cc1ccc(NC(=O)c2ccc3ccccc3n2)cc1S(=O)(=O)N(C)C,-121*
COCCCNC(=O)COC(=O)c1ccc(-c2nc3ccccc3s2)s1,-68*
Cc1ccc(NC(=O)Nc2ccc(Cl)cn2)cc1,-147*
Oc1ccc(-c2csc(Nc3ccccn3)n2)c(O)c1,-134*
O=C(CCCCCN1C(=O)c2cccc3cccc(c23)C1=O)NCc1cccnc1,59
Cc1ccc2[nH]c(C(=O)N3CCCCC3)cc2c1,-98*
Cc1cc(C(=O)Nc2ccc3c(c2)OCCO3)co1,-113*
CC(=O)Nc1ccc(S(=O)(=O)N/N=C/c2ccc(C)s2)cc1,-137*
CCCc1cc(C(=O)NC2CCCCC2)no1,-146*
CN(C)c1ccc(C(=O)/C=C/c2cccnc2)cc1,-167*
Cc1cc(C)c(C)c(OCC(=O)O/N=C(\N)c2ccccn2)c1,-110*
CC(=O)c1c(C)[nH]c(C(=O)Nc2ccc(Cl)c(S(=O)(=O)N(C)C)c2)c1C,-174*
N#CC1=C(N)Nc2nc3ccccc3n2C1c1ccc(F)cc1 (configuration not stated),-117*
COC(=O)Cn1c(=NC(=O)c2cccc(OC)c2)sc2cc(OC)ccc21,-87*
CCC(=O)NCCc1nc2cc(NC(=O)COc3ccccc3)ccc2n1C,-113*
Cc1cc(C(=O)COC(=O)c2ccc3c(c2)OCO3)c(C)n1Cc1cccs1,-65*
CCCOC(=O)c1ccc(-c2ccc(C=O)o2)cc1,-97*
O=C(/C=C/c1cccc(F)c1)N1CCc2ccccc21,-111*
CC(=O)O/N=C(\N)c1ccc(-c2csnn2)cc1,-128*
CCc1ccc(NC(=O)Nc2ccc3c(c2)CCC3)cc1,-125*
COc1ccc(C2=Nn3c(nnc3-c3ccccc3)SC2)cc1OC,59
N/C(=N\OC(=O)/C=C/c1ccccc1)c1ccccc1,-243*
Cc1ccc2c(c1)COc1c3ccc(C(=O)NCCO)cc3nn1-2,-158*
CSc1n[nH]c(-c2ccc(C(F)(F)F)cc2)n1,-68*
O=C(CN1CCCC1)Nc1ccc(NC(=O)Nc2ccccc2)cc1,-194*
CCCCSc1ccc2nc(-c3ccc(C#N)cc3)cn2c1,-128*
CC(=O)Nc1ccc(/C=N/Nc2nncc3ccccc23)cc1,-126*
COc1ccc2sc3c(=O)[nH]c4ccccc4c3c2c1,63
C=CCn1cccc(C(=O)Nc2ccc(SC)cc2)c1=O,-155*
CC(C)CNS(=O)(=O)c1ccc(C(=O)Nc2ccc3c(c2)OCCO3)cc1,-98*
